# Measurements: PubChem BioAssay (NCATS)
# Values without a mark were called inactive. Records with an inconclusive call do not appear. A call without a number means that no potency is given here. Activity calls are given as the source filed them. The call rests on the fitted dose curve; in most records, active means well fitted curve in the direction sought with a large enough effect; inconclusive means small, poorly fitted or top-dose-only effect, or another doubt; inactive means no such curve, though single readings can be large; an effect the other way counts as inactive or inconclusive.
# How the values were obtained:
# [1] = HPAF-II 24hr Apoptosis Induction qHTS against the NCATS CANVASS Library (AID 1347356)
# Procedure, shortened: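 500 HPAF-II cells/well; compounds in 11-pnt qHTS; 24 h, 37 C/5% CO2; Caspase-Glo 3/7 added, 15 min RT dark; luminescence read. Doxorubicin control.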
# [2] = HEK293 18hr Apoptosis Induction qHTS against the NCATS CANVASS Library (AID 1347357)
# Procedure, shortened: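 Cells seeded at 500/well in DMEM + 10% FBS. Compounds pinned, 11 concentrations. 18 h, 37 degrees C/5% CO2. Caspase-Glo 3/7 added, 15 min RT dark, luminescence read.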
# [3] = HPAF-II 12hr Apoptosis Induction qHTS against the NCATS CANVASS Library (AID 1347358)
# Procedure, shortened: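 Caspase-Glo 3/7 luminescence (DEVD substrate) reports caspase activity in HPAF-II cells after 12 h compound treatment at 37 degrees C. Compounds were tested in an 11-point series. Doxorubicin served as control.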
# [4] = HEK293 24hr Apoptosis Induction qHTS against the NCATS CANVASS Library (AID 1347359)
# Procedure, shortened: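 HEK293 cells (500/well, DMEM + 10% FBS) were exposed to compounds in an 11-point series for 24 hours at 37 degrees C, then caspase-3/7 activity was read by Caspase-Glo DEVD luciferase luminescence after 15 min.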
# [5] = HPAF-II 18hr Apoptosis Induction qHTS against the NCATS CANVASS Library (AID 1347360)
# Procedure, shortened: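 Seed HPAF-II cells at 500/well in DMEM + 10% FBS, pin-transfer compounds, incubate 18 hours at 37 degrees C/5% CO2, add Caspase-Glo 3/7 reagent, wait 15 min, read luminescence.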
# [6] = HEK293 12hr Apoptosis Induction qHTS against the NCATS CANVASS Library (AID 1347361)
# Procedure, shortened: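 Cells are seeded, dosed with an 11-point compound series and incubated 12 hours. Caspase-3/7 activity is detected by luminescent DEVD-substrate reagent after 15 minutes at room temperature.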
# [7] = test system: NAD(P)H diaphorase (Clostridium kluyveri); test: Diaphorse counterscreen qHTS: Assay Interference Panel against the NCATS CANVASS Library (AID 1347362)
# Procedure, shortened: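 Clostridium kluyveri diaphorase in PBS with 0.01% Tween-20 was preincubated 15 min at room temperature in the dark with compounds (11-point series). Resorufin fluorescence (ex 525/20, em 598/25) was read 5 min after adding resazurin/NADH.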
# [8] = target: Luciferin 4-monooxygenase (Photinus pyralis) (UniProt P08659); test: Firefly luciferase counterscreen qHTS: Assay Interference Panel against the NCATS CANVASS Library (AID 1347363); further: series mostly up to about 57 µM
# Luciferin 4-monooxygenase (Photinus pyralis), sequence (P08659 whole entry, looked up): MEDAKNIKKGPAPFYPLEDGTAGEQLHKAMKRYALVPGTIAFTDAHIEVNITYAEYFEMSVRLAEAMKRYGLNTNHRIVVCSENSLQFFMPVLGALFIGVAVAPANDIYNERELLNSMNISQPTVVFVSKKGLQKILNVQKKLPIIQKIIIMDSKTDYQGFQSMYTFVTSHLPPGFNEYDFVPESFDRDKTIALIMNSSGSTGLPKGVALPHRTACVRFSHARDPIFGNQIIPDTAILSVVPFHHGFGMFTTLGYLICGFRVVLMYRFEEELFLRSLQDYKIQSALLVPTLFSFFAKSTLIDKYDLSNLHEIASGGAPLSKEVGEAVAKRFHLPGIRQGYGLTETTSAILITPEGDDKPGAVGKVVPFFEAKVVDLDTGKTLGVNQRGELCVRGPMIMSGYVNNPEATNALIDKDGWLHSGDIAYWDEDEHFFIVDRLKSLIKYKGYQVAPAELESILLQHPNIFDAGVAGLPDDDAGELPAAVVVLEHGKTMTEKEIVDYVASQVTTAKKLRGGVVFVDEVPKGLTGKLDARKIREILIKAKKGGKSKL
# Procedure, shortened: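 Purified P. pyralis luciferase was added to compounds (11-point series) preincubated 15 min at room temperature with substrate containing 0.013 mM D-luciferin and 0.013 mM ATP; luminescence was read after 5 min.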
# [9] = G06 Cancer Cell Toxicity qHTS against the NCATS CANVASS Library (AID 1347368); further: nearly all actives have a fitted effect of over 60% in size; further: potency means the concentration at half of the fitted maximal effect
# Procedure, shortened: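 ATP luminescence (CellTiterGlo) readout of cytotoxicity. Canine G06 glioma cells, 500/well, 72 hr incubation at 37C with compounds; bortezomib titration served as control.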
# [10] = MCF7 Cancer Cell Toxicity qHTS against the NCATS CANVASS Library (AID 1347369)
# Procedure, shortened: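 Cells seeded at 500/well, then compound pinned. Plates incubated 72 hr at 37C, 5% CO2. CellTiterGlo added; luminescence read.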
# [11] = qHTS for ATAD5 Antagonist screened against the NCATS CANVASS Library (AID 1347370); further: nearly all actives have a fitted effect of over 65% in size; further: potency means the concentration at half of the fitted maximal effect
# Procedure, shortened: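 HEK293T-ATAD5 luc reporter, 2000 cells/well; 5hr attach; cpd + 10 uM 5-FUrd; 16hr 37C, 5% CO2. Readouts: CellTiter-Fluor fluorescence (1hr), then Amplite luciferase luminescence (30min RT).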
# [12] = J3T Cancer Cell Toxicity qHTS against the NCATS CANVASS Library (AID 1347371); further: potency means the concentration at half of the fitted maximal effect
# Procedure, shortened: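 Dog glioma J3T, 500 cells/well; cpd 11-pt qHTS; 72 hr, 37C/5% CO2; CellTiterGlo ATP luminescence readout.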
# [13] = 10-beta competent E. coli microbial cell viability qHTS against the NCATS CANVASS Library (AID 1347376); further: series mostly up to about 46 µM
# Procedure, shortened: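 Luminescence from BacTiter-Glo ATP detection served as the viability read-out; bacteria (0.2 OD) had been incubated overnight at 37C with pin-transferred compounds at 11 concentrations.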
# [14] = qHTS for H2AX Agonists against the NCATS CANVASS Library (AID 1347378);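 further: phospho-H2AX S139 level in CHO-K1 lysates by TR-FRET emission ratio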; further: potency means the concentration at half of the fitted maximal effect
# Procedure, shortened: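 CHO-K1, 1000 cells/well, o/n 37C; cpd several conc, 3 hr 37C, 0.76% DMSO; lyse 30 min RT; cryptate anti-pH2AX(S139) + d2 anti-H2AX, 24 hr RT; HTRF 665/620.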
# [15] = qHTS for Inflammasome Signaling Inhibitors: IL-1-beta AlphaLISA screen against the NCATS CANVASS Library (AID 1347379);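 further: human THP-1 cells primed with LPS then triggered with ATP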;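 on potency: secreted IL-1B measured as AlphaLISA emission at 615 nm; potency means the concentration at half of the fitted maximal effect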
# Procedure, shortened: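 THP-1, 1 hr compound pre-incubation, then LPS 250 ng/mL + ATP 1.25 mM (final); 16 hr total with compound; IL-1B AlphaLISA, ex 680/em 615 nm; 11-point qHTS, up to 57.5 uM final.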
# [16] = Inflammasome Signaling qHTS Counterscreen: IL-1-beta AlphaLISA counterscreen against the NCATS CANVASS Library (AID 1347381);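 further: cell-free check with purified IL-1β in medium and no THP-1 cells; series mostly up to about 57 µM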
# Procedure, shortened: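 Here, no cellular stimulation occurs; compounds in an 11-point series meet 4 pg purified IL-1-beta directly. Bead-based AlphaLISA detection follows (1 h acceptor/antibody, then 30 min donor, dark, room temperature), with excitation at 680 nm.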
# [17] = Cytotoxicity qHTS for assessment of Hepg2 cells membrane integrity screened against the NCATS CANVASS Library (AID 1347387)
# Procedure, shortened: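 LDH release read by fluorescence (560 nm ex/590 nm em) after CytoTox-ONE addition and 10 min RT; signal tracks lysed cells. HepG2, 2000 cells/well, plated overnight; compound 5 hr, 37C, 5% CO2, final 0.59 nM - 46 uM, 11 points.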
# [18] = qHTS for activators of dead-cell proteases activity screened against the NCATS CANVASS Library (AID 1347392);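 further: luminescence from protease leaking out of membrane-damaged cells cleaving impermeant substrate; rising signal means more cytotoxicity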
# Procedure, shortened: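 Cytotoxicity in HepG2 cells was assessed by released protease cleaving AAF-aminoluciferin, with luminescence as signal. Exposure lasted 5 h at 37C across an 11-point series.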
# [19] = Redox Reaction Profiling qHTS: Assay Interference Panel against the NCATS CANVASS Library (AID 1347401)
# Procedure, shortened: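 Quantitative HTS over an 11-point series was run in HEPES pH 7.3 with 50 mM NaCl, 200 uM DTT and 5 uM resazurin. Initial and 15-min resorufin fluorescence readings were taken.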
# [20] = KB-3-1 Cancer Cell Toxicity qHTS against the NCATS CANVASS Library (AID 1347366); further: nearly all actives have a fitted effect of over 75% in size; further: potency means the concentration at half of the fitted maximal effect
# Procedure, shortened: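 Luminescence from CellTiter-Glo (10 min, room temperature) measured KB-3-1 viability after 72 hr compound exposure at 37C. Cells were seeded at 500/well and tested in an 11-point series.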
Compound,outcome [1],Potency [2],Potency [3],Potency [4],Potency [5],outcome [6],Potency [7],Potency [8],Potency [9],Potency [10],Potency [11],Potency [12],outcome [13],Potency [14],Potency [15],outcome [16],outcome [17],Potency [18],Potency [19],Potency [20]
C/C=C/C(=O)C1(O)CC2CC(C(=O)O)CC(C)C2C1C1=C2C(=O)NC(=O)C2=C(CCCCC)C(C)O1 (configuration not stated),inactive,inactive,inactive,inactive,inactive,inactive,inactive,inactive,11.8 µM (active),inactive,16.6 µM (active),20.9 µM (active),inactive,inactive,19.3 µM (active),inactive,–,–,–,–
CC(C)=CC[C@H]1C[C@@]2(CC=C(C)C)C(=O)[C@](CC=C(C)C)(C(=O)C(C(=O)c3ccccc3)=C2O)C1(C)C,inactive,inactive,inactive,inactive,inactive,inactive,inactive,inactive,20.9 µM (active),inactive,–,–,inactive,inactive,–,inactive,inactive,inactive,inactive,–
Oc1ccc(C2Oc3cc(O)c4c(c3[C@@H]2c2cc(O)cc(O)c2)[C@H]2C(c3ccc(O)cc3)c3c(O)cc5c(c3[C@H]2C4c2ccc(O)cc2)[C@H](c2cc(O)cc(O)c2)C(c2ccc(O)cc2)O5)cc1 (some centres not stated),inactive,inactive,inactive,inactive,inactive,inactive,inactive,inactive,–,inactive,inactive,inactive,inactive,inactive,inactive,inactive,inactive,inactive,–,13.2 µM (active)
CC1=C2CC[C@]3(C)[C@H](CC=C4[C@@H]5CC(C)(C)CC[C@@H]5C(=O)[C@H](O)[C@]43C)[C@@]2(C)C=C(O)C1=O,inactive,inactive,inactive,inactive,inactive,inactive,inactive,inactive,inactive,inactive,–,inactive,inactive,inactive,inactive,inactive,inactive,inactive,inactive,inactive
C[C@@H]1CC[C@]2(C(=O)O)CC[C@]3(C)C(=C2[C@H]1C)CC[C@@H]1[C@@]2(C)CC[C@H](O)C(C)(C)[C@@H]2CC[C@]13C,inactive,inactive,inactive,inactive,inactive,inactive,inactive,inactive,inactive,inactive,inactive,inactive,inactive,34.4 µM (active),–,inactive,inactive,inactive,inactive,inactive
C=CC(C)(C)C(=O)[C@@H](C)[C@@H]1CC[C@@](C)(C=C)O1,inactive,inactive,inactive,inactive,inactive,inactive,inactive,inactive,inactive,inactive,inactive,inactive,inactive,inactive,inactive,inactive,inactive,inactive,inactive,inactive
COc1cc([C@@H]2c3cc4c(cc3C[C@@]3(O[C@@H]5O[C@H](CO)[C@@H](O)[C@H](O)[C@H]5O)COC(=O)[C@H]23)OCO4)cc(OC)c1OC,inactive,inactive,inactive,inactive,inactive,inactive,inactive,inactive,0.0418 µM (active),inactive,inactive,–,inactive,inactive,inactive,inactive,inactive,inactive,inactive,0.0372 µM (active)
Cc1cc(C)c(O)c(C(=O)CC2CC(=O)NC(=O)C2)c1,inactive,inactive,inactive,inactive,inactive,inactive,inactive,inactive,2.64 µM (active),–,4.67 µM (active),–,inactive,–,inactive,inactive,inactive,inactive,inactive,13.2 µM (active)
COC1C(C)OC(OCC23C[C@@H]4[C@H](C)CC[C@H]4C4(C=O)CC2C=C(C(C)C)C34C(=O)O)[C@@H](O)[C@H]1O (some centres not stated),inactive,inactive,inactive,inactive,inactive,inactive,inactive,inactive,inactive,inactive,inactive,inactive,inactive,inactive,inactive,inactive,inactive,inactive,inactive,inactive
C=C1[C@@]2(C)CC3C4(C)CCC(O)C(C)(C)C4CCC3(C)[C@]1(C(=O)OC)C(=O)C(C)(O)C2=O (some centres not stated),inactive,inactive,inactive,inactive,inactive,inactive,inactive,inactive,inactive,inactive,inactive,inactive,inactive,inactive,inactive,inactive,inactive,inactive,inactive,inactive
C/C(=C\[C@H](C)C(=O)C[C@H](O)CC1CC(=O)NC(=O)C1)[C@@H]1OC(=O)CCCC/C=C/C[C@@H](O)[C@@H]1C,inactive,inactive,inactive,inactive,inactive,inactive,inactive,inactive,2.64 µM (active),inactive,8.31 µM (active),–,inactive,inactive,–,inactive,inactive,inactive,inactive,14.8 µM (active)
C/C=C/[C@H]1[C@H]2C(=O)c3c(O)c(C)c(O)c(C)c3[C@]1(C(=O)O)C(=O)C=C2C,inactive,inactive,inactive,inactive,inactive,inactive,inactive,inactive,inactive,inactive,inactive,inactive,inactive,inactive,inactive,inactive,inactive,inactive,inactive,inactive
